We go through 2 compounds from PubChem BioAssay AID602193 (The Scripps Research Institute Molecular Screening Center, 2012).

As a reminder, the inhibition is the change of the read-out against control, counted positive when it falls.

Each structure is given as a SMILES string. Out of some 1,600 compounds screened, about 410 (26%) were called active. This is one part of a sample in which actives are shown more often than they occur. A number with no mark means an inactive call.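 The calls were made as follows: active = mean inhibition over triplicates above the low-control well mean plus 3 SD, set per campaign (cut at about 13% in these data); inactive = the rest.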

The nature of this assay: forskolin-stimulated cAMP inhibition in U2OS – cell-based, TR-FRET, triplicate, counter-screen for MC4R biased antagonist project (AID 602193).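 Also: signal is single emission at 671 nm which falls as cellular cAMP rises; 0% = forskolin-stimulated wells and 100% = buffer without forskolin.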 The following applies: parental U2OS, LANCE TR-FRET, at 6.5 µM, stronger effect = higher value. A general note: TR-FRET usually uses a lanthanide donor and a delayed reading to cut background.
Consider `Cc1cccc(N2C(=O)NC(=O)/C(=C\c3cnn(-c4ccccc4)c3)C2=O)c1`, for which the inhibition is 14.2% (active).

`COc1cccc(N2C(=O)NC(=O)/C(=C\c3ccc([N+](=O)[O-])s3)C2=O)c1`: the inhibition was 0.64%.
